KCNQ2 block – inhibitors of rat KCNQ2 potassium channel. O88943. CHO-K1 KCNQ2, FluxOR thallium flux, 20 min; active compounds read low. B-score at 10 µM. actives 1.1% (n = 310,000). AID 2156;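 active = fluorescence ratio B-score at most minus 3 library SDs, with starting brightness B-score within 2 library SDs, cut at about -5.5 in these data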
KCNQ2 pot – enhances the rat KCNQ2 potassium channel; actives 0.54% (n = 310,000); CHO-K1 KCNQ2, FluxOR thallium flux fluorescence; active compounds read high; B-score at 10 µM; O88943; AID 2239;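 active = fluorescence ratio B-score at least 3 SD of library B-scores, with initial fluorescence B-score within 3 of them, cut at about 5.3 in these data; same plate scores as AID 2156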;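 note: B-score of peak minus minimum over baseline fluorescence ratio after K+ and Tl+ stimulus; positive B-score means potentiation of KCNQ2 with more thallium influx and brighter signal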
KCNQ2 block conf – confirmation of rat KCNQ2 potassium channel inhibitors. shares compounds with KCNQ2 block. KCNQ2-expressing cells, thallium flux, inhibition; active compounds read low. activity change, negative = inhibition, % at 10 µM. actives 57% (n = 1,000);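 note: 0% = vehicle wells and values are ratio percent relative to vehicle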
KCNQ1 spec – human KCNQ1 activity in KCNQ2 inhibitor specificity screen; shares compounds with KCNQ2 block; KCNQ1-expressing cells, FluxOR thallium flux fluorescence; active compounds read low; activity change, negative = inhibition, % at 10 µM; actives 15% (n = 1,000); AID 493026;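 active = activity change at least 3 SD of negative controls below their mean in both duplicate wells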;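 note: CHO cells stably transfected with KCNQ1 and depolarized by potassium stimulus; peak minus minimum fluorescence over baseline after thallium addition; 0% = vehicle negative control and -100% = blank without thallium stimulus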
Target sequence (P51787 whole entry, looked up): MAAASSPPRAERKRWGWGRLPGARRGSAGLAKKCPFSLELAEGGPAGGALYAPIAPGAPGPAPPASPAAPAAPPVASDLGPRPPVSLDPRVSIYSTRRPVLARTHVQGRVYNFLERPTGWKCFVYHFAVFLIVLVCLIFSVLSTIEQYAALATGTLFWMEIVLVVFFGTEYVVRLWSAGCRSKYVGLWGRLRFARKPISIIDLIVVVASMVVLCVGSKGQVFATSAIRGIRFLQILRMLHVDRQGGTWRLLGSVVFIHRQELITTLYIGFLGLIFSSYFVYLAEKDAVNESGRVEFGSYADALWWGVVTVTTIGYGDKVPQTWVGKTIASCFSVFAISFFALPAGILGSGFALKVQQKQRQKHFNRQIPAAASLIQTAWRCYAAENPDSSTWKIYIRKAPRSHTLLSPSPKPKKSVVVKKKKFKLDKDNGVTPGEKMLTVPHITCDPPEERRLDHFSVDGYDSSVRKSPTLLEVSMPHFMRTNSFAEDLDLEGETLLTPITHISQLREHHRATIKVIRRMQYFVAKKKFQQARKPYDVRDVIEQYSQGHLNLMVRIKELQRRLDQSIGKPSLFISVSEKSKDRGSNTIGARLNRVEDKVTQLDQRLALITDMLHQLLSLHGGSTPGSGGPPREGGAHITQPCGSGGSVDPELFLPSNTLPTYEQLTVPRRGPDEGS
CHO Tl ctr – counter-screen for KCNQ2 inhibitors: effect in parental CHO cells | shares compounds with KCNQ2 block | thallium flux counter-screen; active compounds read low | activity change, % at 10 µM | actives 14% (n = 1,000) | AID 493029;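 note: 0% = vehicle negative controls with stimulus buffer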
KCNQ2 patch conf – rat KCNQ2 inhibition confirmed by electrophysiology | shares compounds with KCNQ2 block | KCNQ2-expressing cells, automated patch clamp current | calls only at 10 µM | actives 49% (n = 550) | AID 588531
Active calls of the source: *; i = inactive; . = not tested or not shown; + = active, no number. Sampled rows, rich in hits. Any-hit rate of the full collection: about 1.6%. Unless noted, the rule behind the calls is not given here.

SMILES | KCNQ2 block | KCNQ2 pot | KCNQ2 block conf | KCNQ1 spec | CHO Tl ctr | others
COc1cc(OC)cc(C(=O)N(Cc2nc(-c3cccc(C)c3)no2)C(C)C)c1 | i | . | . | . | .
Nc1cc(N)nc(SCC(=O)NCCC2=CCCCC2)n1 | i | 0.09 | . | . | .
O=C(Oc1cccc(-n2cnnn2)c1)c1sc2ccccc2c1Cl | i | 0.02 | . | . | .
C=CCNC1=C(Cl)C(=O)c2ccccc2C1=O | i | 0.39 | . | . | .
COC(=O)c1ccccc1NC(=O)C1CCN(C(=O)c2cc(OC)c(OC)c(OC)c2)CC1 | i | 0.96 | . | . | .
CNC(=O)COC(=O)c1cc(-c2ccco2)nc2ccccc12 | i | . | . | . | .
COc1ccc(C2NC(=O)NC(c3ccccc3)=C2c2nc3ccccc3s2)cc1 (configuration not stated) | i | 2.04 | . | . | .
COc1ccc(-n2cc(-c3ccccc3)c3c(NCCCN4CCOCC4)ncnc32)cc1 | i | . | . | . | .
COc1ccccc1CNC(=O)C12CC3CC(CC(C3)C1)C2 | i | 0.12 | . | . | .
Cc1ccccc1OCCn1cc(C(=O)C(=O)N2CCOCC2)c2ccccc21 | -8.47* | -8.47 | -33.0%* | i | i | KCNQ2 patch conf=+
O=S(=O)(NCCOc1ccccc1Cl)c1ccc2oc3ccccc3c2c1 | -6.78* | -6.78 | i | i | i
CC1(c2nnc(Cc3ccccc3)o2)CC(c2cccnc2)=NO1 (configuration not stated) | i | 0.6 | . | . | .
CCOCCCNC(=O)c1ccc2c(=O)n(Cc3ccc(OC)cc3)c(=O)[nH]c2c1 | i | . | . | . | .
Cc1cccc(NCc2nc3ccccc3n2C)c1 | i | 0.47 | . | . | .
COc1ccc(CCNC(=O)CCc2ccccc2)cc1OC | i | 0.75 | . | . | .
COc1cc(-c2nc3ccccn3c2NCc2ccccc2)ccc1SC1CCCCC1 | -8.7* | -8.7 | i | i | i
COc1ccccc1N1C(=N)S/C(=C\c2ccc(-c3ccccc3C(=O)O)o2)C1=O | i | 0.31 | . | . | .
COc1ccc(Br)cc1C(=O)Nc1ccccc1-c1ccccc1 | -9.33* | -9.33 | -15.0%* | i | i | KCNQ2 patch conf=i
COc1ccc(CNC(=O)CN(Cc2ccc(Cl)cc2)S(=O)(=O)c2ccccc2)cc1 | -7.45* | -7.45 | -29.5%* | i | i | KCNQ2 patch conf=i
O=C(NC(=S)NNC(=O)c1ccccc1O)c1ccccc1 | i | . | . | . | .
O=c1cnn(Cc2ccc(F)cc2)c2ccccc12 | i | 0.83 | . | . | .
CC(NC(=O)CC12CC3CC(CC(C3)C1)C2)C(=O)O (configuration not stated) | i | 1.22 | . | . | .
O=C1C=C(c2ccccc2)OC2(CCCC2)O1 | i | . | . | . | .
CC(C)(Oc1ccc(Cl)cc1)C(=O)N1CCN(c2ccccn2)CC1 | -7.38* | -7.38 | i | i | i
CC(C)(C)N(Cc1ccccc1)C(=O)COC(=O)c1cccc([N+](=O)[O-])c1 | -6.99* | -6.99 | i | i | i
SMILES | KCNQ2 block | KCNQ2 pot | KCNQ2 block conf | KCNQ1 spec | CHO Tl ctr | others
CCn1cc(C(=O)O)c(=O)c2cc(F)c(N3CCN(C(=O)Nc4ccccc4)CC3)cc21 | i | 0.9 | . | . | .
CCN(CC(=O)NCc1ccc(Cl)cc1)C(=O)CSc1cc(C)ccc1C | -8.24* | -8.24 | -22.0%* | i | i | KCNQ2 patch conf=+
CN1/C(=C\C=C(/C#N)C(=O)Nc2ccc(Cl)cc2)C(C)(C)c2ccccc21 | i | . | . | . | .
NC(=O)c1cccc2c3c([nH]c12)CCCC3 | i | 2.92 | . | . | .
O=C(COC(=O)c1cn(-c2ccccc2)nc1-c1ccccc1)Nc1ncc(Cl)cc1Cl | i | . | . | . | .
CN(CC(=O)Nc1ccccc1Sc1ccccc1)C1CCCCC1 | -6.67* | -6.67 | -37.0%* | -35.0%* | -27.0%* | KCNQ2 patch conf=i
COc1cccc(Oc2ccc(C(F)(F)F)cc2NC(=O)C2=COCCO2)c1 | -7.48* | -7.48 | i | i | i
S=C(Nc1cccc(Cl)c1)N1CCN(c2ccccn2)CC1 | i | 0.63 | . | . | .
O=C1CC[C@H](N2C(=O)c3ccccc3C2=O)C(=O)N1 | i | . | . | . | .
CCN(CC)c1ccc(NC(=O)c2c(C)noc2C)cc1 | i | 0.43 | . | . | .
Cc1onc(-c2ccccc2)c1C(=O)Nc1nc(-c2ccccc2)cs1 | -7.24* | -7.24 | i | i | i
COc1ccc(Cl)cc1C(=O)Nc1ccccc1N1CCCCC1 | -7.53* | -7.53 | -31.5%* | i | i | KCNQ2 patch conf=i
C=CCn1c(SCC(=O)Nc2sccc2C(N)=O)nc2ccccc2c1=O | i | . | . | . | .
O=S(=O)(C/C(=C/CO)S(=O)(=O)c1ccccc1)c1ccccc1 | -8.03* | -8.03 | i | i | i
Cc1ccc(/C=C2/C(=O)ON=C2c2ccccc2)o1 | -8.96* | -8.96 | -24.0%* | i | i | KCNQ2 patch conf=i
Cc1cccc(-c2nc(CN3CCCC(C(=O)NC4CCC(C)CC4)C3)c(C)o2)c1 (configuration not stated) | -9.63* | -9.63 | -26.5%* | i | i | KCNQ2 patch conf=+
CN(C(=S)NC(=O)/C=C/c1ccc(F)cc1)C1CCCCC1 | i | . | . | . | .
CCn1c(SCc2nc3ccccc3s2)nnc1-c1ccccc1 | i | . | . | . | .
CCN(CC)C(=O)CN1CCC(n2c(C)nc3cc(C(F)(F)F)ccc32)CC1 | i | 0.62 | . | . | .
CCCCCCCOC1(c2ccccc2)OC(=O)c2ccccc21 (configuration not stated) | -8.49* | -8.49 | -21.5%* | i | i | KCNQ2 patch conf=i
S=c1[nH]nc(-c2cccc(Br)c2)o1 | i | . | . | . | .
CCC(=Nc1ccccc1O)C1=C(O)CC(c2ccccc2)CC1=O (configuration not stated) | i | 0.29 | . | . | .
C/C(=N\NC(=O)C(N)=O)c1ccc(O)cc1O | i | . | . | . | .
CCOC(=O)c1sc(SCc2ccccc2)c2c1CC(C)(C)CC2=O | i | . | . | . | .
CCCn1c(=O)c(C(=O)NCc2ccccc2OC)c(O)c2ccccc21 | -7.62* | -7.62 | i | i | i
SMILES | KCNQ2 block | KCNQ2 pot | KCNQ2 block conf | KCNQ1 spec | CHO Tl ctr | others
O=C(COc1ccc(C(=S)N2CCCC2)cc1)Nc1ccc(F)cc1 | i | . | . | . | .
O=C(/C=C/c1ccc(Cl)cc1)N(c1ccccn1)C1CCCCC1 | -8.14* | -8.14 | -44.0%* | -35.0%* | -34.0%* | KCNQ2 patch conf=+
CC1CCCCC1NC(=S)NC(=O)c1sc2ccccc2c1Cl (configuration not stated) | i | 0.2 | . | . | .
Cc1ccc(C2=NOC(C)(c3nnc(-c4cccc(Cl)c4)o3)C2)cc1 (configuration not stated) | i | . | . | . | .
O=C(N/N=C1\CCS(=O)(=O)c2ccc(F)cc21)c1ccc([N+](=O)[O-])cc1 | i | . | . | . | .
CC(NC(=O)c1cccs1)C(S)c1ccccc1 (configuration not stated) | -10.5* | -10.5 | i | i | i
Cc1ccc(NC(=O)C(Nc2cccc(C)c2)c2ccccc2)cc1 (configuration not stated) | -7.44* | -7.44 | -28.0%* | i | i | KCNQ2 patch conf=i
CC1=C(C(=O)Nc2ccccc2)C(c2ccc(C)o2)N2C(=O)CSC2=N1 (configuration not stated) | i | . | . | . | .
CCOc1ccccc1CNCc1ccc(C(=O)O)cc1 | i | . | . | . | .

Screens deposited in PubChem by Johns Hopkins Ion Channel Center.
